Tau filament bind – binders of human tau filaments. P10636. recombinant tau filaments, thioflavin S fluorescence, 15 h; filaments grown with octadecylsulfate alongside compound. Potency, µM (series often up to 57.1 µM). hit rate 2% among 71,000;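 note: actives lower thioflavin S fluorescence by blocking filaments or displacing dye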
Target sequence (P10636 whole entry, looked up): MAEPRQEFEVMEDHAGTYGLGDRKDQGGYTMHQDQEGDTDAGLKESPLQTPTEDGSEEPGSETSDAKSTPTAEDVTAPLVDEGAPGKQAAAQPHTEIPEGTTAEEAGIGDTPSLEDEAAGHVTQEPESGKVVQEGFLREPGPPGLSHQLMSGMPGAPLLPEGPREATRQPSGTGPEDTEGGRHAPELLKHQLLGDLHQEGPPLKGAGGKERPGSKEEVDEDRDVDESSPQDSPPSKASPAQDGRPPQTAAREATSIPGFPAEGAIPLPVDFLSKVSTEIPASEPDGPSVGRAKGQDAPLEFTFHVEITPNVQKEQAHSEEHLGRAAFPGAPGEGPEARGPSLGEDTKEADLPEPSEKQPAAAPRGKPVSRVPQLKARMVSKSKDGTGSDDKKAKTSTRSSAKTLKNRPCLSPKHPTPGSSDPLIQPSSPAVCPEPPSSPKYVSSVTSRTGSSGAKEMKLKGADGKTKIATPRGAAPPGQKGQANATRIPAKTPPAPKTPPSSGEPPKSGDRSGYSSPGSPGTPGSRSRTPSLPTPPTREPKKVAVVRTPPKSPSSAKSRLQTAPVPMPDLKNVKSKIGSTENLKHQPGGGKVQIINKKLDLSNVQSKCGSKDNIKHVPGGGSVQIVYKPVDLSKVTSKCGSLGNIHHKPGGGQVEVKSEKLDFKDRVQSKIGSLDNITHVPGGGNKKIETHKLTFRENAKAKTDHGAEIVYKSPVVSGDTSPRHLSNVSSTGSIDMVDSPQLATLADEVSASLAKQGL
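Assay mix: 1 uM His-tagged tau, 30 uM sodium octadecylsulfate, thioflavine S dye in HEPES/NaCl/DTT buffer. Compound is added prior to the inducer. Fluorescence after 15 h at 37 C.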
p53ts 32C tox – p53ts cell cytotoxicity, permissive temperature; H1299-p53A138V at 32C, ATP luminescence viability, 24 h; Potency, µM (top dose mostly 46.1 µM), hits mostly cytotoxic; hit rate 0.93% among 130,000; AID 924; note: nearly all actives have a fitted effect of over 55% in size
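Viability by ATPlite luminescence after 24 h compound treatment (up to 46 uM) at the permissive 32C. Cells are H1299 carrying p53 A138V. Scale runs from DMSO basal to 100 uM tamoxifen as full kill; AC50 from Hill fits.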
Luciferase inh – firefly luciferase inhibition | purified firefly luciferase, luminescence, 8 min | Potency, µM (doses to about 57.1 µM), hits mostly inhibitors | hit rate 2.2% among 72,000; note: nearly all actives have a fitted effect of over 40% in size
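Substrate buffer containing 10 uM ATP (pH 7.2 imidazole, Mg2+, KCl, detergent, BSA) is dispensed, compound pinned in, then luciferase/luciferin detector mix added. After 8 min at ambient temperature, light output is measured.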
Imprint erasure – inducers of genomic imprint erasure in mouse ES cells; mouse ES Peg3-LacZ reporter, beta-gal luminescence, 40 h; Potency, µM (titrated, usually from 60.7 µM), hits mostly activators; hit rate 0.02% among 110,000
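Imprint erasure is scored as LacZ activity from the silenced maternal Peg3 allele in feeder-free female ES cells cultured 40 h with LIF. Luminescence is normalized to in-plate negative controls and fitted to the Hill equation.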
p53ts 39C tox – p53ts cell cytotoxicity, nonpermissive temperature; H1299-p53A138V viability at 39C, ATP luminescence, 24 h; Potency, µM (titrated, usually from 46.1 µM), most hits filed as cytotoxic; hit rate 1.5% among 130,000; AID 902; note: nearly all actives have a fitted effect of over 55% in size
Hits are given with their value; i = inactive; ? = inconclusive; nt = not tested or not shown; ! = not active in a repeat; [ ] = remark or other dose. Most compounds without a hit are left out; they make up all but 3.4% or so of the library. Calls come from the whole dose curve; as a rule, active = well fitted curve in the direction sought with a large enough effect; inconclusive = small, poorly fitted or top-dose-only effect, or another doubt; inactive = no such curve, though single readings can be large; an effect the other way counts as inactive or inconclusive.

SMILES	Tau filament bind	p53ts 32C tox	Luciferase inh	Imprint erasure	p53ts 39C tox
COc1ccc2c(c1)[N+](=O)C(/C(C)=N/NC(N)=S)=C(C)[N+]2=O	nt	nt	nt	i[10.9 µM]	nt
COc1cccc(CNC(=O)c2cccc(NC(=O)c3nsc4ccccc34)c2)c1	nt	i	nt	i[10.9 µM]	?
O=C(NCCc1ccc(Cl)cc1)c1ccc(Cn2c(=O)[nH]c3ccccc3c2=O)cc1	nt	i	nt	i[10.9 µM]	?
CC1=C(/C=C/C(C)=C/C=C/C(C)=C/CO)C(C)(C)CCC1	32µM	i[1.84 µM]	nt	i	i
O=C(Nc1ccccc1-c1nc2ccccc2o1)c1ccc2c(c1)OCCO2	i	i	i	i	i
CCc1ccccc1NC(=O)Cc1ccc(-n2c(C)nc3cccnc32)cc1	nt	i	nt	i[10.9 µM]	i
CCc1ccc(C2=CC(c3c(F)cccc3Cl)n3c(nc4ccccc43)N2)cc1 (configuration not stated)	nt	?	nt	i[10.9 µM]	?
CN(C)c1ccc(-c2nc(NCCc3cnc[nH]3)c3ccccc3n2)cc1	i	5µM	0.79µM	i	5µM
COc1cc2c(C#N)c(N3CCCCC3)nc(N)c2c(N)n1	i	i	20µM	i	i
COc1ccc(-c2nc3cnc(OC)nc3n(C3CC3)c2=O)cc1	i	i	i[11.4 µM]	nt	i
COc1ccc(-c2cn3c(n2)CCC3)cc1	i	i	16µM	i	i
[O-]/[N+](=C\c1ccncc1)c1ccc(Br)cc1	i	i	7.94µM	i	i
COC(=O)[C@@]1(Cc2ccc(F)cc2)[C@H]2c3cc(C(=O)N4CCCC4)n(Cc4cc(F)cc5c4OCOC5)c3C[C@H]2CN1C(=O)c1ccccc1	i	i	nt	i	i
CCN(CC)S(=O)(=O)c1cccc(-c2nnc(C(=O)c3ccc(C(F)(F)F)cc3)o2)c1	15.8µM	i	i	i	i
Cc1c(C(=O)Nc2ccc(-c3nnc4n3CCCCC4)cc2)oc2c1ccc1ccccc12	nt	1µM	nt	nt	i
CN1/C(=N\O)c2cccc3cccc1c23	i	i	i	nt	i
O=C(Nc1ccccc1C(=O)NCc1ccco1)c1ccccc1	i	i	i	i	i
CCCCN(CC)C(=O)Cn1nc(C)c2c(C)n(-c3ccccc3)nc2c1=O	nt	i	nt	i[10.9 µM]	i
CCOC(=O)c1sc(-c2ccc(OC)cc2)cc1N	i	i	13µM	i	?
CCCCCCCCN	i	i[1.84 µM]	nt	i	i
O=c1c(-c2cc(F)cc(F)c2)nc2cncnc2n1Cc1ccc(F)cc1	?	i	i[11.4 µM]	nt	i
CCOC(=O)c1ccc(Nc2nc3nonc3nc2Nc2cccc(C)c2C)cc1	nt	i	nt	i[10.9 µM]	?
COc1ccc(S(=O)(=O)NC2(C(F)(F)F)NC(=O)N(CCc3ccccc3)C2=O)cc1 (configuration not stated)	nt	i	nt	i[10.9 µM]	i
CC(C)(C)c1ccc(C(=O)Nc2ccc(C(=O)OCc3cc(=O)n4ccsc4n3)cc2)cc1	nt	15.8µM	nt	i[10.9 µM]	15.8µM
CCc1ccc(CNC(=O)c2cc(-c3ccc(Cl)s3)nc3ccccc23)cc1	nt	i	nt	i[10.9 µM]	i
SMILES	Tau filament bind	p53ts 32C tox	Luciferase inh	Imprint erasure	p53ts 39C tox
Cc1ccc(C)c(N2CCN(CCCNC(=O)c3cnn(-c4cccc(Cl)c4)c3C3CCN(C(=O)OC(C)(C)C)CC3)CC2)c1	nt	?	nt	i[10.9 µM]	?
CC(=O)Nc1ccc2oc(-c3ccccc3Br)nc2c1	i	?	10µM	i	?
Cc1cc(C)c2c(=O)n(CC(=O)N3CCC(Cc4ccccc4)CC3)sc2n1	i	i	i	i	i
COC(=O)c1cccc(NC(=O)c2nsc3ccccc23)c1	nt	2.51µM	nt	i[10.9 µM]	6.31µM
Cc1cc(NC(=O)c2cnn3c(C(F)(F)F)cc(-c4ccccc4)nc23)no1	3.2µM	i	i	i	i
c1ccc(C2=Nn3c(nnc3-c3n[nH]c4c3CCC4)SC2)cc1	i	i	i	i	i
Cc1nc2cc(NC(=O)Nc3ccc(N4CCOCC4)cc3)ccc2n1C	25.1µM	i	i	i	i
CCC(=O)Nc1ccc2oc(-c3ccccc3Br)nc2c1	i	?	?	i	i
CCOc1ccc2nc(N3CCC(C(=O)N4CCN(C5CCCCC5)CC4)CC3)sc2c1	i	i	15.8µM	i	i
Cc1cc(N2CCN(C(c3ccccc3)c3ccccc3)CC2)n2ncnc2n1	i	i	i	i	i
Cc1cc(C)c2c(c1)-c1c(ssc1=S)C(C)(C)N2C(=O)CSc1nncn1C	2µM	i	i	i	i
N#Cc1cc2nc(O)c(O)nc2cc1[N+](=O)[O-]	40µM!	i	i	i	i
O=C(NCCc1ccc(Cl)cc1)c1ccc(Cn2c(=O)c3cccn3c3cccnc32)cc1	nt	i	nt	i[10.9 µM]	i
O=Nc1c(-c2c(O)[nH]c3cc(Br)ccc23)[nH]c2ccccc12	nt	12.6µM	nt	i	12.6µM
C=CCn1c(C)cc(C(=O)CSc2nc3ccccc3o2)c1C	i	i	16µM	i	i
CCOC(=O)c1sc2nc(-c3ccco3)c3c(c2c1N)CC(C)(C)OC3	12.6µM	i	i	i	i
CCOc1ccc2nc(N3CCN(C(=O)CS(=O)(=O)c4ccc(F)cc4)CC3)sc2c1	nt	14.1µM	nt	i[10.9 µM]	6.31µM
FC(F)(F)c1cccc(Nc2nc3nonc3nc2Nc2ccc(Cl)cc2)c1	nt	?	nt	i[10.9 µM]	16µM
Cn1c(/C=N/n2cnnc2)nc2ccccc21	i[11.4 µM]	i	i	i	i
CCN(CC)c1ccc(NC(=O)Nc2ccc(C(C)=O)cc2)cc1	?	i	i	i	i
CC(=O)C1=C(C)Nc2cc(C(F)(F)F)ccc2S1	32µM	i	i	i	i
Cc1ccc(N=Cc2nc(-c3ccco3)oc2O)cc1	i	i	16µM	i	i
CCN1CCN(c2cc(C)c3cc(NC(=O)c4ccncc4)ccc3n2)CC1	16µM	i	i	i	i
COc1ccc(OC)c(Nc2nc3ccccc3nc2-n2nc(C)cc2C)c1	nt	i	nt	i[10.9 µM]	i
Cc1ccc(S(=O)(=O)NCCc2csc(-c3cccc(F)c3)n2)cc1	nt	i	nt	i[10.9 µM]	15.8µM
SMILES	Tau filament bind	p53ts 32C tox	Luciferase inh	Imprint erasure	p53ts 39C tox
CC1(COc2ccc(C[C@H]3SC(=O)NC3=O)cc2)CCCCC1	?	?	i	i	40µM
CN1CCN(CCC=C2c3ccccc3Sc3ccc(S(=O)(=O)N(C)C)cc32)CC1	i	i	i	i	15.8µM!
CN1C=CC=C/C1=C(\C#N)c1nc2ccccc2[nH]1	31.6µM	i	i	i	i
O=C1OC(c2cc(I)c(O)c(I)c2)(c2cc(I)c(O)c(I)c2)c2ccccc21	nt	nt	nt	i	nt
O=C(Nc1ncc(Cc2ccccc2)s1)c1cccs1	i	?	10µM	nt	?
Cc1ccccc1N1C(=O)C(Cl)=C(N2CCCCCC2)C1=O	12.6µM	i	i	i	i
COc1cccc(-c2ccc3ncnc(N(C)Cc4ccco4)c3c2)c1	i	?	i[2.29 µM]	i	?
C=Cc1ccc(Cn2c(C(=O)O)c(CNCc3ccc(F)cc3)c3ccc(C)cc32)cc1	nt	i	nt	i[10.9 µM]	?
